Hits are enriched below; roughly 2.7% of the tested compounds scored in any of these assays.
KDM5B inhibitor: Primary screen for KDM5B Histone Demethylases FDH-coupled qHTS; Lysine-specific demethylase 5B (Homo sapiens), Q9UGL1; KDM5B demethylase, FDH-coupled NADH fluorescence (FDH is formaldehyde dehydrogenase); Potency, µM (titrated, usually from 57.7 µM), most hits filed as inhibitors; hit rate 2.6% among 220,000; AID 1347165, 2019; active means well fitted inhibition curve with a large enough effect; inconclusive means small, poorly fitted or top-dose-only effect; inactive means no such curve, though single readings can be large or run the other way; further: nearly all actives have a fitted effect of over 70% in size
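KDM5BΔAP (200 nM final) in 50 mM HEPES pH 7.5, 0.01% Tween-20 was preincubated 10 min at RT with compound over a concentration range. Substrate mix (H3K4me3 12.5 µM, α-KG 25 µM, Fe²⁺, ascorbate, NAD⁺, FDH) was added, and NADH fluorescence change over 30 min gave dose-response curves.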
IP6K1 inhibitor: Primary qHTS assay for small molecule inhibitors of Inositol hexaphosphate kinase 1 (IP6K1). Inositol hexakisphosphate kinase 1 (Homo sapiens), Q92551. IP6K1 kinase, ADP-Glo luminescence, 2 h; active compounds read low. activity change, % (series mostly up to about 58 µM). hit rate 0.81% among 140,000. AID 1645851, 2021; in the data active means activity change below about -25%
Target sequence (Q92551 whole entry, looked up): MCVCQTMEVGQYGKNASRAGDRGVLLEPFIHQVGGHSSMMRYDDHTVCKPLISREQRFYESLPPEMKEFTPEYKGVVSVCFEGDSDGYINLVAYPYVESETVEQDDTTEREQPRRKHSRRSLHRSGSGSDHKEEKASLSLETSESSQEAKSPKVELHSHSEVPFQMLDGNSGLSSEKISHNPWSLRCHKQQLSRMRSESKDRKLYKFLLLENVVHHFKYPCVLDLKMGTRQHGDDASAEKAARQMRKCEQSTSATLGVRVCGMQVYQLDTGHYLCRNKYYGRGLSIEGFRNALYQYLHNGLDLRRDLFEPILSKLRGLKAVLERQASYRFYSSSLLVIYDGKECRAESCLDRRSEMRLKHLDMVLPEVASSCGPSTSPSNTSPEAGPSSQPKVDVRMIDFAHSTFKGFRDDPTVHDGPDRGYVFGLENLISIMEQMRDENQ
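ADP-Glo luminescence measures ADP made by human IP6K1 during a 2 h RT reaction with ATP/IP6 (mix at 1.3 mM/130 uM); top library doses 57.5 and 19.1 uM final.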
Numbers stand for hits; i = inactive; ? = inconclusive; nt = no result given.

SMILES	KDM5B inhibitor	IP6K1 inhibitor
Cc1cc(C)cc(C(=O)C(C#N)C(=O)NC2CCCCC2)c1 (stereo not given)	i	nt
CC(=O)NC(C)c1ccc(C(=O)CSc2cc(Cl)ccc2Cl)cc1 (stereo not given)	i	nt
COc1ccccc1-n1cc(C(=O)N2CCC3(CCNC(=O)CC3)CC2)cn1	i	i
CN(CC(=O)Nc1ccccc1Br)C(=O)CCn1c(=O)oc2ccccc21	i	nt
CC(=O)N1CCCC2(C1)CN(C)c1ccc(C(=O)NCC(F)(F)F)cc12 (stereo not given)	?	i
Cc1oc(-c2ccc(Cl)cc2)nc1CS(=O)CC(=O)NCc1ccccc1Cl (stereo not given)	i	nt
CN(Cc1ccccc1)C(=O)C1(C)COCc2cnc(Nc3ccccc3)nc21 (stereo not given)	i	i
O=C(OCc1cccc([N+](=O)[O-])c1)c1c2c(nc3ccccc13)CCCCC2	i	nt
CN(C)c1ncc2c(n1)C(C)(C(=O)Nc1ccccc1F)CCC2 (stereo not given)	?	i
COc1ccc(NC(=O)C2(C)CCCc3cnc(N(C)C)nc32)cn1 (stereo not given)	35µM	i
CCN1CC(c2ccccc2)CC2(CCN(C(=O)c3ccn(CC)n3)CC2)C1 (stereo not given)	i	i
O=C(c1ccc(Cl)cc1)N1CCN(c2ccnc3ccnn23)CC1	nt	i
CCN1CCN(c2ccc(-c3cccc(N)c3)nn2)CC1	i	i
O=C(Nc1ccc(Cl)nc1)c1cnn2ncccc12	40µM	i
CN1Cc2cccn2CC1CNC(=O)Nc1ccccc1 (stereo not given)	i	i
O=C1NCCCCCCN(Cc2ccncc2)[C@@H]2CN(Cc3ccncc3F)CC[C@H]12	20µM	i
Cc1noc(C)c1CC(=O)N1CCC[C@H](n2c(=O)n(C)c3cccnc32)C1	i	i
FC(F)(F)c1ccc2nc([C@H]3CCN(C4CCCCC4)C3)[nH]c2c1	?	i
CCOC(=O)[C@@H]1CN(C(=O)c2ccccc2OC(F)(F)F)[C@H]2c3cccc(F)c3O[C@@H]12	nt	i
Fc1ccc(Cc2nc3nccc(-c4ccccc4)n3n2)cc1	28µM	i
C=CCNC(=O)NCc1cccc(C(N)=O)c1	i	nt
COc1ccc2c(C)c(CCC(=O)N3CCC(O)CC3)c(=O)oc2c1	i	nt
COc1ccccc1CN1CCc2nc(C(=O)N3CCOCC3)oc2CC1	i	i
COc1cccc(-c2cc3c(=O)n(CCNC(=O)c4cccc5[nH]ccc45)ccn3n2)c1	25µM	i
COc1ccc(OC)c(NC(=O)Cn2c(-c3cccc(Cl)c3)nc(C)c(CCO)c2=O)c1	i	i
SMILES	KDM5B inhibitor	IP6K1 inhibitor
CCC(=O)Nc1ccc(-c2c(-c3ccc(C)cc3)nn(-c3ccc(F)cc3)c2OC(C)=O)cc1	?	i
COc1ccccc1-c1cccc(C(=O)N2CCN([S+](=O)([O-])c3cccs3)CC2)c1	nt	i
O=C(c1ccc(-c2cccs2)cc1)N1CCC(C(=O)N2CCCCC2)CC1	nt	i
O=C(Nc1cccn2cnnc12)c1ccc(S(=O)(=O)NCCO)cc1	28µM	i
N#Cc1nccnc1N1CCN(C2CCC3(CCNCC3)CC2)CC1	22µM	i
COc1ccc(-c2nc(C)nc3c2CCN(Cc2cc(C)on2)CC3)cc1	20µM	i
Cc1cn2nc(C(=O)N3CCN(c4ccccc4)CC3)cc2c(N2CCCC2)n1	?	i
Cc1cn2nc(C(=O)NCc3ccc(C(F)(F)F)cc3)cc2c(N2CCSCC2)n1	28µM	i
Cn1ccc(NC(=O)c2ccc(-c3ncc4cnc(-c5ccccc5)cn34)cc2)n1	7.94µM	i
Cc1ccc(S(=O)(=O)C(C#N)c2nc3ccccc3nc2NC(C)C)cc1 (stereo not given)	i	nt
O=C(Nc1ccc(S(=O)(=O)N2CCOCC2)cc1)C1CC(=O)N(CCc2ccc(F)cc2)C1 (stereo not given)	i	nt
O=C1Nc2ccc(-c3ccc4c(c3)OCO4)cc2C(=O)N2CCN(C(=O)c3cccs3)C[C@@H]12	28µM	i
CN(C)c1ccc(C(=O)NC2CCN(c3cc(-c4cccs4)[nH]n3)C2)cc1 (stereo not given)	?	i
CC(=O)Nc1ccc(NC(=O)c2c(C)oc3ccn(Cc4ccc(F)cc4)c(=O)c23)cc1	28µM	i
COc1ccc(Nc2ncc(-c3ccccc3OC)c3c2OCC3)cn1	35.5µM	i
O=C(Nc1ccc2c(c1)OCCO2)C1(CCO)CCN(c2ncccn2)C1 (stereo not given)	?	i
Cc1ccc(C#N)c(N2CCCC(c3nnc(Cn4cccn4)n3C)C2)n1 (stereo not given)	28µM	i
CN(C)C(=N)c1ccc(N(C)C)cc1	i	nt
O=C1CC2(CCN(C(=O)c3cnc4ccccn4c3=O)C2)C(=O)N1 (stereo not given)	?	i
Cc1ccc(-c2cc3c(=O)n(CCNC(=O)Cc4ccsc4)ccn3n2)cc1C	i	i
CCc1noc(-c2ccn3c(CNC(=O)c4cc(F)ccc4Cl)nnc3c2)n1	28.2µM	i
Cc1cn2nc(C(=O)N3CCC(C(N)=O)CC3)cc2c(N2CCCC2)n1	?	i
Cc1ccc(-c2ccccc2CN2CCC(C(=O)N3CCOCC3)CC2)cc1Cl	nt	i
Cc1cc2oc(C(=O)NCC(c3cccs3)N(C)C)cc(=O)c2cc1C (stereo not given)	i	nt
OCc1ccc(-c2ccc3nnc(-c4ccccn4)n3n2)cc1	32µM	i
SMILES	KDM5B inhibitor	IP6K1 inhibitor
Cc1ccc(C(O)Cn2ccn3nc(-c4ccc(F)cc4)cc3c2=O)cc1C (stereo not given)	i	i
O=C1c2ccccc2C(=O)c2c(Nc3ccc(CCO)cc3)ccc(O)c21	i	nt
CCn1nccc1C(=O)N1CCC2(CC1)c1[nH]c3ccc(OC)cc3c1CCN2C	?	i
Cc1cn2nc(C(=O)N3CCOCC3)cc2c(N(C)Cc2ccccc2)n1	?	i
O=C(Nc1ccc(Cl)cc1)c1nc2c(o1)CCN(Cc1cccc(F)c1F)CC2	35µM	i
CN(C)c1ccc(-c2ccnc(N[C@H]3CO[C@H]4[C@@H]3OC[C@H]4OC(=O)Nc3cccc(C#N)c3)n2)cc1	i	i
CC(C)(C)NC(=O)C[C@@H]1CCNC[C@@H]1Cc1cc(CC2CCCCC2)on1	i	i
COc1cccc(C(=O)N2CCN(C(=O)c3cccc(-c4cccc(OC)c4)c3)CC2)c1	nt	i
COc1ncccc1-c1cc(C(=O)NCc2c(C)cc(C)[nH]c2=O)c2c(c1)N(C(C)C)CCO2	28µM	i
CC(=O)Nc1cccc(-c2ccc3ncn(-c4ccc(F)cc4F)c(=O)c3n2)c1	i	i
O=C(Nc1ccc(Sc2ccc(Br)cc2)cc1)c1n[nH]c(=O)c2ccccc12	i	nt
O=C(O)C[C@@H]1CCN(S(=O)(=O)c2cccs2)C[C@@H]1CC1=NCCc2ccccc21	i	i
COc1ccc(-c2cnc(Nc3ccc(CN4CCN(C)CC4)cc3)c3c2CCO3)cn1	?	i
Fc1ccc(Cc2nc3nccc(-c4ccsc4)n3n2)cc1	25µM	i
O=C(Nc1ccc(Cl)cc1)c1nc2c(o1)CCN(Cc1ccc(F)cc1F)CC2	28µM	i
CCc1ccc(CN2CCC(CNC(=O)c3ccc(C)nc3)C2)nc1 (stereo not given)	16µM	i
